Laboratory results reported in PubChem BioAssay (NCATS).
Records with an inconclusive call do not appear. The source made the active and inactive calls. Unless noted, the call rests on the fitted dose curve; in most records, active means well fitted curve in the direction sought with a large enough effect; inconclusive means small, poorly fitted or top-dose-only effect, or another doubt; inactive means no such curve, though single readings can be large; an effect the other way counts as inactive or inconclusive.

Assays:
[1] = qHTS for Inhibitors of Plasmodium falciparum (DD2) proliferation (AID 504314);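 further: parasite DNA measured by SYBR Green fluorescence after red cell lysis; plate controls were DMSO vehicle for no effect and artemisinin wells for full effect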
Procedure, shortened: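 Erythrocytes infected with P. falciparum (0.3% parasitemia, 2.5% hematocrit final) were incubated with compounds for 72 h at 37C, 5% CO2. Parasite DNA was detected by SYBR Green I fluorescence after saponin/Triton lysis, normalized to artemisinin (0.29 uM) and DMSO controls.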

[2] = qHTS for Inhibitors of Plasmodium falciparum (GB4) proliferation (AID 504315);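 further: 0% = DMSO vehicle and -100% = 0.29 µM artemisinin control; nearly all actives have a fitted effect of over 50% in size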
Procedure, shortened: (§1)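 Erythrocytes infected with P. falciparum line (0.3% parasitemia, 2.5% hematocrit final) incubated with compounds 72 h at 37 °C, 5% CO2; SYBR Green lysis buffer added, fluorescence read next day. Normalized to 0.29 uM artemisinin and DMSO.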

[3] = qHTS for Inhibitors of Plasmodium falciparum (HB3) proliferation (AID 504318);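 further: 0% = DMSO vehicle and -100% = artemisinin control; nearly all actives have a fitted effect of over 60% in size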
Procedure, shortened: as §1

[4] = qHTS for Inhibitors of Plasmodium falciparum (CP250) proliferation (AID 504320);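 further: plate controls were DMSO vehicle for no effect and 0.29 µM artemisinin control for full effect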
Procedure, shortened: as §1

[5] = target: Atrial natriuretic peptide receptor 1 (Homo sapiens) (UniProt P16066); assay: Natriuretic polypeptide receptor (hNpr1) antagonism - Pilot CMLD screen (AID 1347052; calls by dose curve;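 further: cGMP level read as GloSensor luciferase luminescence after agonist stimulation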; further: potency means the concentration at half of the fitted maximal effect;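 on activity change, negative = inhibition: HEK293 cells with hNpr1 stimulated by hNppA peptide at 0.1 nM; series mostly up to about 9.2 µM; on the % scale 0 is the no-effect control and ±100 the full control effect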)
Atrial natriuretic peptide receptor 1 (Homo sapiens), sequence (P16066 whole entry, looked up): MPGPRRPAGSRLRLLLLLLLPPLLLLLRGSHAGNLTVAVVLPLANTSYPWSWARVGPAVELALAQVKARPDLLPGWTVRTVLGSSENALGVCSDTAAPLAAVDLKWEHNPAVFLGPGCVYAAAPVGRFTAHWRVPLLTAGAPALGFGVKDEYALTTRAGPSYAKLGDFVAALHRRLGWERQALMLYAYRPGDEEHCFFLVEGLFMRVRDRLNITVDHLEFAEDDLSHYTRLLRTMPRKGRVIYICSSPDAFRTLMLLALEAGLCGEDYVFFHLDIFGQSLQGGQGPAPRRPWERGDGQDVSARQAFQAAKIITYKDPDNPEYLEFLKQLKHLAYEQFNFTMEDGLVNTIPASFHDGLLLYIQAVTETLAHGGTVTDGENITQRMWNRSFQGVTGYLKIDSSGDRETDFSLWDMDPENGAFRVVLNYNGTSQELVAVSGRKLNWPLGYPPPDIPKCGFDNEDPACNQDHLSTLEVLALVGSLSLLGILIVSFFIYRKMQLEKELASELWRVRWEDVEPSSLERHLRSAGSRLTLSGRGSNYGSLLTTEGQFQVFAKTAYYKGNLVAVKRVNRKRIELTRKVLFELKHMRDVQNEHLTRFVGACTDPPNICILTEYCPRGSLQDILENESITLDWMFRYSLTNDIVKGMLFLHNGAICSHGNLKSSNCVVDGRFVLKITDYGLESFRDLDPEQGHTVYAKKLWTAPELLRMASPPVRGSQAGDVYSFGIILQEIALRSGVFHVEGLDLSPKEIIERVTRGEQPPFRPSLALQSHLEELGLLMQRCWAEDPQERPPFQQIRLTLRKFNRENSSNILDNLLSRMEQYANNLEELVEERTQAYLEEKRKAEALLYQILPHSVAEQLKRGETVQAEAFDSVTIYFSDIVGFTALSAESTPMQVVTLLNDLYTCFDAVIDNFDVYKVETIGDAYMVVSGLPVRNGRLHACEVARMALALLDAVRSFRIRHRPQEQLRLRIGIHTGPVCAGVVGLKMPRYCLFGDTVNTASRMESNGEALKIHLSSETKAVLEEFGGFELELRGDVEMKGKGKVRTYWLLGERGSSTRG

[6] = target: Cytochrome P450 2C9 (Homo sapiens) (UniProt P11712); assay: qHTS Assay for Inhibitors and Substrates of Cytochrome P450 2C9 (AID 883); further: on the % scale 0 is the no-effect control and ±100 the full control effect; nearly all actives have a fitted effect of over 60% in size
Cytochrome P450 2C9 (Homo sapiens), sequence (P11712 whole entry, looked up): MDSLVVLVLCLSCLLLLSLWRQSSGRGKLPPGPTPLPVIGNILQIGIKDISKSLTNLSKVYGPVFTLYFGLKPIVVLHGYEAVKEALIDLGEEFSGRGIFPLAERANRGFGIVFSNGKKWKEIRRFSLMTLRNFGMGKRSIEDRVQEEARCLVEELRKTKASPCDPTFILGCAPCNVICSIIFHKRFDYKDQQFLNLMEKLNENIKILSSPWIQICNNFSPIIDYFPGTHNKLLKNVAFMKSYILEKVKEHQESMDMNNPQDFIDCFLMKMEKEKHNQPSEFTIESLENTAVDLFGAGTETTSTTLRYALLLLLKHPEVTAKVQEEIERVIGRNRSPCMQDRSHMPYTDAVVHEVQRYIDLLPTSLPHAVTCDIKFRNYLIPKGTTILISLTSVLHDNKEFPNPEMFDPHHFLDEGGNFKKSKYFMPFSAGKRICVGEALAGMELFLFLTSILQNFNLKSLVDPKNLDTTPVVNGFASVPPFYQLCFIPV
Procedure, shortened: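 A luminogenic readout tracked human CYP2C9 (10nM) converting deoxyluciferin (100uM, at KM) in 25mM KPO4 during 60 min at 37C with regenerated NADPH. Values normalized to 57uM sulphaphenazole as complete inhibition.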

[7] = target: Cytochrome P450 3A4 (Homo sapiens) (UniProt P08684); assay: qHTS Assay for Inhibitors and Substrates of Cytochrome P450 3A4 (AID 884); further: series mostly up to about 57 µM; on the % scale 0 is the no-effect control and ±100 the full control effect; nearly all actives have a fitted effect of over 50% in size
Cytochrome P450 3A4 (Homo sapiens), sequence (P08684 whole entry, looked up): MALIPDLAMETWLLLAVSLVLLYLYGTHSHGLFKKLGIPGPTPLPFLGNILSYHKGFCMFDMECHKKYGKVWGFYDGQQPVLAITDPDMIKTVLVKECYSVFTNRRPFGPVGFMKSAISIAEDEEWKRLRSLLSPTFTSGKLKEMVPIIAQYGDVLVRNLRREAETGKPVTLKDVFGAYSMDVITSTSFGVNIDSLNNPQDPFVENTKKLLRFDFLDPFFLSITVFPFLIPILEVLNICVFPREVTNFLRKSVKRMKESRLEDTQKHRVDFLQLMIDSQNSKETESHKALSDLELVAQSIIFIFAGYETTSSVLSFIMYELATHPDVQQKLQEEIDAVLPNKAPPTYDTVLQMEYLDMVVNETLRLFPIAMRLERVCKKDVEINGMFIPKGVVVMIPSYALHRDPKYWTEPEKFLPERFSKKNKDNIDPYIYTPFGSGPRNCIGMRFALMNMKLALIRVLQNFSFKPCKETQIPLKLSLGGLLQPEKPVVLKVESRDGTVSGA
Procedure, shortened: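 20 nM human CYP3A4 with 25 uM Luciferin-PPXE (at KM) in 200 mM KPO4, preincubated 10 min with compound; NADPH regeneration started a 60 min RT reaction. Luciferin detected by luminescence, normalized to 57 uM ketoconazole as full inhibition.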

[8] = target: Cytochrome P450 2C19 (Homo sapiens) (UniProt P33261); assay: qHTS Assay for Inhibitors and Substrates of Cytochrome P450 2C19 (AID 899); further: on the % scale 0 is the no-effect control and ±100 the full control effect; nearly all actives have a fitted effect of over 60% in size
Cytochrome P450 2C19 (Homo sapiens), sequence (P33261 whole entry, looked up): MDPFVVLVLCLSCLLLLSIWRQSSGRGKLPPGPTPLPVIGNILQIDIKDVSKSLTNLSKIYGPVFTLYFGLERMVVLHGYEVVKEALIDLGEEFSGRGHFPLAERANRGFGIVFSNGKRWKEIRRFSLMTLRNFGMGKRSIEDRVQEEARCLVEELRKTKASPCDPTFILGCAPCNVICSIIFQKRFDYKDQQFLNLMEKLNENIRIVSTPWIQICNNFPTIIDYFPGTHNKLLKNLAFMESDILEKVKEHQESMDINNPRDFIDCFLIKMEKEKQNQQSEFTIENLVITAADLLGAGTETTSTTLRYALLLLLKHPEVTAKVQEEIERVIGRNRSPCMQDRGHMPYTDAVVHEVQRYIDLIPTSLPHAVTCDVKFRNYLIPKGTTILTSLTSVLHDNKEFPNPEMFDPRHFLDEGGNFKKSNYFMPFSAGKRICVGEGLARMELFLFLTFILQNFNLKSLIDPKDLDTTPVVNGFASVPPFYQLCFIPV
Procedure, shortened: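 NADPH-dependent conversion of Luciferin-H EGE (10uM, at KM) by 5nM enzyme in 50mM KPO4, 60 min at 37C following 10 min compound preincubation. Stopped with luciferin detection buffer; luminescence read after 20 min.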

COc1cccc(CO[C@H]2C=C[C@@H](c3ccccc3)O[C@H]2CO)c1
inactive: Potency [1] | Potency [2] | Potency [3] | Potency [4] | Potency [5]

C=CC(=O)N1C(=O)c2ccccc2S1(=O)=O
inactive: Potency [1] | Potency [2] | Potency [3] | Potency [4]
active: Potency [5] 2.99 µM

C=C=CCCN1C(=O)NC(c2ccccc2)C(C(=O)OC)=C1C (stereo not drawn)
inactive: Potency [1] | Potency [2] | Potency [3] | Potency [4] | Potency [5]

C#CCCCON=C1C[C@@H](O)[C@@H](O)[C@@H]2[C@H]3C(=O)N(C(C)(C)C)C(=O)[C@@H]3CC[C@H]12
inactive: Potency [1] | Potency [2] | Potency [3] | Potency [4] | Potency [5]

COc1cc(O)c(C(=O)C=Cc2ccccc2)c(O)c1
inactive: Potency [1] | Potency [2] | Potency [3] | Potency [4] | Potency [5]

C#CC1(O)C2C=C(OC)C(=O)C1C(c1ccccc1)C2C (stereo not drawn)
inactive: Potency [1] | Potency [2] | Potency [3] | Potency [4] | Potency [5]

CCOC(=O)OC[C@H]1O[C@H](c2cc(C)cc(C)c2)C=C[C@H]1OC(=O)OCC
inactive: Potency [1] | Potency [2] | Potency [3] | Potency [4] | Potency [5]

C=C(Br)CO[C@@H]1C=C[C@@H](c2ccccc2)O[C@@H]1COC
inactive: Potency [1] | Potency [2] | Potency [3] | Potency [4] | Potency [5]

CC1(O)C(=O)C=C2C=C3CCCN3C=C2C1=O (stereo not drawn)
inactive: activity change, negative = inhibition [6] 3.99% [at 11.4 µM] | activity change, negative = inhibition [7] -12% [at 11.4 µM] | activity, negative = inhibition [8] 32.3% [at 11.4 µM]

CC(=CC[Si](C)(C)C)CCC=O
inactive: Potency [1] | Potency [2] | Potency [4] | Potency [5]

COc1ccc(O[C@H]2C=C[C@@H](c3ccccc3)O[C@H]2CON=C[C@@H](C)[C@H](OCc2ccccc2)C(C)C)cc1
inactive: Potency [1] | Potency [2] | Potency [4] | Potency [5]

CC(=O)O[C@H](C(=O)O[C@@H]1C[C@@H](CCC[C@H]2O[C@H](C(=O)OC(C)C)CC[C@@H]2C)O[C@@H](CC#N)C1)c1ccccc1
inactive: Potency [1] | Potency [2] | Potency [4] | Potency [5]

Cc1cc2c(c(=O)o1)[C@H]1O[C@](c3ccsc3)(Cc3c1ccc1ccccc31)O2
inactive: Potency [1] | Potency [2] | Potency [4] | Potency [5]

C[C@H](O)CON1C(=O)c2ccccc2C1=O
inactive: Potency [1] | Potency [2] | Potency [4] | Potency [5]

O=C(NCCOc1ccccc1)O[C@@H]1C(=O)c2cc(Br)ccc2O[C@H]1c1ccc2c(c1)OCO2
inactive: Potency [1] | Potency [2] | Potency [4] | Potency [5]

O=C1Nc2cccc(Br)c2[C@@]12O[C@H](COc1ccccc1)CC1=CCC[C@H]12
inactive: Potency [1] | Potency [2] | Potency [4] | Potency [5]

O=C(NN=C1C[C@@H](O)[C@H](O)[C@H]2[C@@H]3C(=O)N(C[C@@H]4CCCO4)C(=O)[C@@H]3CC[C@@H]12)OCc1ccccc1
inactive: Potency [1] | Potency [2] | Potency [4] | Potency [5]

C=CCN1c2ccccc2[C@]23CCC(=O)N(CCCOC(C)C)C2=NC(C(=O)OC)=C(C(=O)OC)[C@H]13
inactive: Potency [1] | Potency [2] | Potency [4] | Potency [5]

C[C@@H]1CC[C@H]2C(=O)N(Cc3cccc([N+](=O)[O-])c3)C[C@@H](O)CN2[C@@H]1c1ccc(Br)cc1
inactive: Potency [1] | Potency [2] | Potency [4] | Potency [5]

COc1ccc(-c2nc3c(c4c2C[C@H](c2ccccc2)OC4)CN(C(=O)c2ccco2)CC3)c(C)c1
inactive: activity, negative = inhibition [1] -2.96% [at 1.12 µM] | Potency [2] | Potency [4] | Potency [5]

C[C@H](NC(=O)N1CCc2nc(COc3ccccc3)c3c(c2C1)CO[C@@H](C)C3)c1ccccc1
inactive: activity, negative = inhibition [1] -0.0576% [at 1.12 µM] | Potency [2] | Potency [4] | Potency [5]

C=CC1=C2C=C(C3CC3)N(CCCOC(C)C)C=C2C(=O)C(C)(OC(=O)c2ccco2)C1=O (stereo not drawn)
inactive: activity, negative = inhibition [1] 4.15% [at 1.12 µM] | Potency [2] | Potency [4] | Potency [5]

COC1=C[C@H](C(=O)NC2CCN(Cc3ccccc3)CC2)[C@@]2(C)Cc3ccccc3[C@@H]2CC1=O
inactive: Potency [1] | Potency [2] | Potency [4] | Potency [5]

COC(=O)[C@]1(C=C2c3ccccc3C[C@H](OC)[C@@H]2C)[C@@H]2CC=C[C@@H]21
inactive: Potency [1] | Potency [2] | Potency [4] | Potency [5]

COc1ccc2c(c1)O[C@@H](c1cccc(C(F)(F)F)c1)[C@H](OC(=O)Nc1ccc(OC(F)F)cc1)C2=O
inactive: Potency [1] | Potency [2] | Potency [4] | Potency [5]

CC1(C)OCC([C@H](O)C2=CCCCC2=O)CO1
inactive: Potency [1] | Potency [2] | Potency [4] | Potency [5]

C[C@@H]1CC[C@H]2C(=O)N(Cc3cccc([N+](=O)[O-])c3)C[C@H](O)CN2[C@@H]1c1cccc(Br)c1
inactive: Potency [1] | Potency [2] | Potency [4] | Potency [5]

COC(=O)[C@H](COC(C)(C)C)NC(=O)O[C@@H]1C(=O)c2cc(OC)ccc2O[C@H]1c1ccc(OC)c(Br)c1
inactive: Potency [1] | Potency [2] | Potency [4] | Potency [5]

COC(=O)[C@@H]1[C@@H](c2ccccc2)NC(=O)N(CCc2cc(OC)c(OC)c(OC)c2)[C@@H]1C
inactive: Potency [1] | Potency [2] | Potency [4] | Potency [5]

C=CC[C@@]1(c2ccc(OC)cc2)Oc2ccccc2C2=NCCN=C21
inactive: Potency [1] | Potency [2] | Potency [4] | Potency [5]

CC(CCN1CCCc2nc(C)c(C)cc21)=NOC[C@@H](O)[C@H]1O[C@@H]2OC(C)(C)O[C@H]2[C@@H]1O
inactive: Potency [1] | Potency [2] | Potency [4] | Potency [5]

CCCCCCCc1cc2ccccc2c2c(C=O)c(CCCC)c(C(=O)OC)n12
inactive: Potency [1] | Potency [2] | Potency [4] | Potency [5]

COc1ccc(NC(=O)N2CCc3nc(-c4ccc(OC)cc4C)c4c(c3C2)CO[C@@H](c2ccccc2)C4)cc1
inactive: Potency [1] | Potency [2] | Potency [4] | Potency [5]

COC(=O)C=P(c1ccccc1)(c1ccccc1)c1ccccc1
inactive: Potency [1] | Potency [2] | Potency [4] | Potency [5]

C#CCCCON=C1C[C@@H](O)[C@H](O)[C@H]2[C@@H]3C(=O)N(Cc4ccc5c(c4)OCO5)C(=O)[C@@H]3CC[C@H]12
inactive: Potency [1] | Potency [2] | Potency [4] | Potency [5]

O[C@H](CC#CCOc1ccccc1)COCc1ccccc1
inactive: Potency [1] | Potency [2] | Potency [4] | Potency [5]

CC1(OC(=O)CCc2ccccc2)C(=O)C=C2C=C(c3ccc(C#N)cc3)N(CC3CC3)C=C2C1=O (stereo not drawn)
inactive: activity, negative = inhibition [1] -3.92% [at 1.12 µM] | Potency [2] | Potency [4] | Potency [5]

CC=CC(=O)C[C@H]1CC[C@@H](C)[C@@H](CCO)O1
inactive: Potency [1] | Potency [2] | Potency [4] | Potency [5]

COc1ccc(OC[C@H]2CN3[C@H](c4ccc(Br)cc4)[C@H](C)CC[C@H]3C(=O)O2)cc1
inactive: Potency [1] | Potency [2] | Potency [4] | Potency [5]
